Bioassay records deposited in PubChem BioAssay by National Center for Advancing Translational Sciences (NCATS).
Pf Dd2 growth: qHTS Primary assay for Inhibitors of Plasmodium falciparum Dd2 growth in vitro; Potency, µM (top dose mostly 28.9 µM), actives largely listed as inhibitors; AID 1347417, 2020; 4.3% of 120,000 active; P. falciparum Dd2 growth, SYBR Green, 72 h; active means well fitted inhibition curve with a large enough effect; further: nearly all actives have a fitted effect of over 65% in size
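Infected erythrocytes (Dd2, 0.3% parasitemia, 2.5% hematocrit final) are added to compound in RPMI-1640/Albumax II medium, grown 72 h at 37C in low oxygen, then lysed with saponin/Triton-X containing SYBR Green and read by fluorescence.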
Each line names hits and unclear results; the compound was inactive in the other large screens. Many of the other results were omitted from the sample, so hits are more common in it than they were.

Cn1nccc1CN1CCCC2(CNc3ccccc3[S+](=O)([O-])N2)C1 (stereo not drawn)	none
O=C(NC1CC1)c1cnn2ncccc12	none
Cc1ccc(NC(=O)N2CCN(c3nnnn3-c3cccc(C(C)C)c3)CC2)cc1F	Pf Dd2 growth 11.2µM
CCCS(=O)(=O)N1CCC(CCOC)(NC(=O)C2CC2)CC1	none
CC(NC(=O)CCc1conc1-c1ccccc1)c1ccc(F)cc1 (stereo not drawn)	none
O=C(CN1CCCc2nc(C3CC3)ncc2C1=O)NC1CC1	none
Cc1ccccc1C(=O)N1C[C@@H](F)C[C@H]1C(=O)N1CCOCC1	none
Cc1ccc(CCNC(=O)CN(c2ccc(C)cc2)S(=O)(=O)c2c(C)noc2C)cc1	none
COCCOC1CN(C2CCN(Cc3ccc(F)c(F)c3)CC2)C12CCCCC2 (stereo not drawn)	Pf Dd2 growth 2.51µM
COc1ccc(C2CC(=O)Nc3c2c(C)nn3-c2nc(C)cc(C)n2)c(OC)c1OC (stereo not drawn)	none
COc1cccc(CCC2CCCN(C(=O)c3ccc(OC)o3)C2)c1 (stereo not drawn)	none
Cc1ccc(-c2nc(-c3nnn4c3COC(c3ccccc3Cl)C4)no2)s1 (stereo not drawn)	none
O=C(NCCc1ccccc1)c1ccc2c(c1)OCCN(c1ccccc1)C2	Pf Dd2 growth 10µM
CCCn1c2ccccc2c2cnn(CC(=O)N3CCN(c4ccccc4F)CC3)c(=O)c21	none
CCN1CCN(C2(C(=O)N3CCC(OC)CC3)Cc3ccccc3C2)CC1	none
COc1ccc(OC)c(NC(=O)Cn2cccc2-c2nc(-c3ccc(OC)c(F)c3)no2)c1	none
CNC(=O)N1CCC(C2CCN(S(=O)(=O)c3cc(F)ccc3OC)C2)CC1 (stereo not drawn)	none
COc1ccccc1NC(=O)c1ccc2c(Cl)c3c(nc2c1)CCCC3	none
O=C1CC(c2ccccc2)N(C(=O)CNC(=O)NC2CCCCC2)CCCCCN1 (stereo not drawn)	none
O=C(NCCOc1ccccc1)[C@@H]1C[C@@H](c2ccc(F)cc2)N([S+](=O)([O-])c2ccccc2)C1	none
Cc1cccc(OCCc2noc(C3CCCNC3)n2)c1 (stereo not drawn)	Pf Dd2 growth 5µM
Cc1ccc(C(=O)N2CC(C(=O)N(C)C)C3(CCOCC3)C2)c(C)c1 (stereo not drawn)	none
Cc1cc(C)cc(NC(=S)N[C@H]2CO[C@H]3[C@@H]2OC[C@@H]3n2nnnc2Oc2cccc(N(C)C)c2)c1	none
COc1ccccc1C(=O)N1CCCC2(C1)NC(=O)c1ccccc1O2 (stereo not drawn)	none
N#Cc1cccc(NC(=O)N2CCC[C@@H](O)[C@H](NC(=O)c3ccc(OCc4ccc(F)cc4)cc3)C2)c1	Pf Dd2 growth 5.01µM
COCCc1nncn1C1CCN(S(=O)(=O)c2cccc(F)c2)CC1	none
Fc1ccc(CCC2CCCNC2)cc1F (stereo not drawn)	Pf Dd2 growth 7.08µM
CCC(C(=O)N1CCN(c2ccccc2)CC1)n1c(C)c2cnn(-c3ccccc3)c(=O)c2c1C (stereo not drawn)	Pf Dd2 growth 11µM
CN1CCN(Cc2nc(C3(O)CCN(CC4CC4)CC3)cs2)CC1	none
O=C(NC1CCCN(c2cc(-c3ccc(F)cc3)[nH]n2)C1)c1cc(F)ccc1F (stereo not drawn)	none
CCOCc1nc(C2CCCN(C(=O)C3(c4ccc(OC)cc4)CC3)C2)no1 (stereo not drawn)	none
Cc1ccc(C(=O)N2CCC(Cc3nc(-c4ccccc4)no3)CC2)s1	none
CCN(C(=O)CSc1nc2ccccc2[nH]1)c1ccccc1	none
COc1cccc(CC(=O)N2CCC3(CC2)CC(N(Cc2ccccc2)C2CC2)CCO3)c1 (stereo not drawn)	none
O=C(Nc1cccc(F)c1)N1CCC2(CC1)CC(N1CCOCC1)CCO2 (stereo not drawn)	none
CN(C)c1ccc(NC(=O)CCSc2nc(-c3ccco3)cc(C(F)(F)F)n2)cc1	Pf Dd2 growth 11.2µM
O=C(NCCn1ccn2nc(-c3ccc(F)cc3)cc2c1=O)c1ccc(F)c(Cl)c1	none
O=C(c1nccc2ccccc12)N1CCC(n2cc(-c3nc(C4CC4)no3)nn2)C1 (stereo not drawn)	none
COC(=O)c1cc(NC(=O)c2cc3sccc3n2Cc2ccc(Cl)cc2)cc(C(=O)OC)c1	Pf Dd2 growth 11.2µM
O=C1[C@H]2CN(Cc3ccc(F)c(Cl)c3)C[C@H]2C(=O)N1Cc1ccc2c(c1)OCO2	none
Cc1cccc(Cn2c(CN3CCC(C(=O)NCc4cccnc4)CC3)cc3ccccc32)c1	none
Cc1ccc(-c2c(C)n3c4c(=O)n(C)c(=O)n(C)c4nc3n2-c2cccc(O)c2)cc1	Pf Dd2 growth 10µM
COc1ccccc1Nc1cnc2ccc(-c3ccccc3OC)nn12	none
CC(C)Cn1nc2n(c1=O)CCN(S(=O)(=O)c1cccs1)CC2	none
Cc1ccc(CN2CCC3(CC2)CC(c2cccnc2)=NO3)cc1	none
CCOc1ccc(-c2nnc(SCC(=O)NC(C)CC)nc2-c2ccc(OCC)c(OC)c2)cc1OC (stereo not drawn)	none
COc1ccc(NC(=O)Cn2c(=O)n(-c3cccc(C)c3)c(=O)c3c2cc(C)n3C)cc1OC	none
Cc1c(C(=O)NCc2ccccc2Cl)sc2nc(-c3ccc(F)cc3)cn12	none
COc1ccc(Cn2c3c(c(=O)n2Cc2ccccc2)CCN(Cc2c(C)noc2C)C3)cc1	none
CCOCCn1cc(C2CCN(S(=O)(=O)c3ccc(Cl)cc3Cl)CC2)c2ccccc21	none
O=C(NCc1ccncc1)c1ccc2c(c1)OCCN(c1cccc(OC(F)(F)F)c1)C2	none
CC[C@@H]1[C@@H](NC(=O)CCCn2nnc(-c3ccc(F)cc3)n2)[C@@H]2CCO[C@H]12	none
COc1ccc(C(=O)N2CCC3(CC2)COc2ccccc2CN3)cc1	Pf Dd2 growth 1.4µM
COc1ccc(C(=O)N2CCN(Cc3cn(-c4ccccc4)nn3)CC2)cc1	none
COc1ccc(Cl)cc1C(=O)NCC(c1ccc(N(C)C)cc1)N1CCOCC1 (stereo not drawn)	none
Cc1ccccc1C(=O)N1CCc2nc3cc[nH]n3c(=O)c2C1	none
CCCNC(=O)C1CCN(c2ncnc3c2nc2n3CCCCC2)CC1	none
COc1ccccc1NC(=O)Cn1c(=O)n(-c2ccc(F)cc2)c(=O)c2c1cc(C)n2C	none
Cc1nc(CN2C(=O)OC3(CCN(C(=O)c4scnc4C)CC3)C2(C)c2ccccc2)cs1 (stereo not drawn)	none
Cc1ccc(C)c(NC(=O)c2cnn(-c3ccc(F)cc3F)c2C2CCNCC2)c1	none
COc1ccc(Nc2c3c(nc4ccc(NC(=O)/C=C/c5cc(OC)c(OC)c(OC)c5)cc24)CCCC3)cc1OC	Pf Dd2 growth 2.5µM
COC[C@H]1C[C@@H](NCc2nccn2C)[C@H](O)[C@@H]1O	none
Cc1ccc(NC(=O)N2CCN3CCCCC3C2)cc1F (stereo not drawn)	none
Cc1noc(C)c1-c1cc2cc(CN(C)C)oc2c(N2CCN(c3ccccn3)CC2)n1	none
CC(C)CC(=O)N1C[C@@H](Oc2cccnc2)C[C@H]1C(=O)NC1CC1	none
COC(=O)N1CCCCC(NC(=O)CCCc2nc(-c3ccccc3C)no2)C1 (stereo not drawn)	none
CCN1C=C(C(=O)O)C(C)=NS1(=O)=O	none
CC(=O)Nc1ccc(C(=O)NC[C@@H]2C=C(C)[C@H](CC(=O)NCCN3CCOCC3)C[C@H]2C(C)C)cc1	none
CCOc1ccc(NC(=O)Cn2nc(Cc3ccncc3)c3ccccc3c2=O)cc1	none
COc1ccc(-c2nc3n(n2)C(c2ccccc2F)C(C(=O)Nc2cccnc2)=C(C)N3)cc1OC (stereo not drawn)	Pf Dd2 growth 10µM
COc1cc(NC(=O)CSc2c3c(nc4ccccc24)CCC3)cc(OC)c1OC	none
